# Laboratory results taken from PubChem BioAssay (NCATS).
# Records with an inconclusive call do not appear. A call without a number means that no potency is given here. Unmarked numbers belong to inactive results. Activity calls are given as the source filed them. The call rests on the fitted dose curve; in most records, active means well fitted cell-killing curve with a large enough effect; inconclusive means small, poorly fitted or top-dose-only effect, or effect the other way; inactive means flat fitted curve, though single readings scatter.
# How the values were obtained:
# Test in all cases: Primary qHTS to identify gynecologic anti-cancer compounds using libraries of approved drugs and bioactive compounds (AID 1345084); further: nearly all actives have a fitted effect of over 55% in size
# [1] = tested on: C33A; settings: Gynecologic cancer cell panel viability, ATPlite luminescence, 48 h; series mostly up to 57.5 µM
# How it was run: (§1)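 Five-point cytotoxicity, 48 h drug exposure at 37 C, 5% CO2, on cells seeded 16 h beforehand. ATP content read by ATPlite luminescence.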
# [2] = tested on: CAOV3; settings: Gynecologic cancer cell panel viability, ATPlite luminescence, 48 h; series mostly up to 57.5 µM
# How it was run: as §1
# [3] = tested on: CASKI; settings: Gynecologic cancer cell panel viability, ATPlite luminescence, 48 h; series mostly up to 57.5 µM
# How it was run: as §1
# [4] = tested on: Hek293T; settings: Gynecologic cancer cell panel viability, ATPlite luminescence, 48 h, control line for the selectivity index; series mostly up to 57.5 µM
# How it was run: as §1
# [5] = tested on: JEG-3; settings: Gynecologic cancer cell panel viability, ATPlite luminescence, 48 h; series mostly up to 57.5 µM
# How it was run: as §1
# [6] = tested on: Es-2; settings: Gynecologic cancer cell panel viability, ATPlite luminescence, 48 h; series mostly up to 57.5 µM
# How it was run: as §1
# [7] = tested on: OV90; settings: Gynecologic cancer cell panel viability, ATPlite luminescence, 48 h; series mostly up to 57.5 µM
# How it was run: as §1
# [8] = tested on: Tov112D; settings: Gynecologic cancer cell panel viability, ATPlite luminescence, 48 h; series mostly up to 57.5 µM
# How it was run: as §1
# [9] = tested on: PA-1; settings: Gynecologic cancer cell panel viability, ATPlite luminescence, 48 h; series mostly up to 57.5 µM
# How it was run: as §1
# [10] = tested on: SKOV3; settings: Gynecologic cancer cell panel viability, ATPlite luminescence, 48 h; series mostly up to 57.5 µM
# How it was run: as §1
# [11] = tested on: Tov-21-G; settings: Gynecologic cancer cell panel viability, ATPlite luminescence, 48 h; series mostly up to 57.5 µM
# How it was run: as §1
# [12] = tested on: HeLa; settings: Gynecologic cancer cell panel viability, ATPlite luminescence, 48 h; series mostly up to 57.5 µM
# How it was run: as §1
# Potency means the concentration at half of the fitted maximal effect.
smiles,measurement,setting,value
CN1C2CCC1CC(OC(=O)[C@H](CO)c1ccccc1)C2 (stereo partly specified),Potency,[1],inactive
same,Potency,[2],inactive
same,Potency,[3],inactive
same,Potency,[4],inactive
same,Potency,[5],inactive
CC(C)(C)Nc1nc(Nc2ccc(C(N)=O)cc2)cc(N)c1C#N,Potency,[1],25.1 µM (active)
same,Potency,[2],inactive
same,Potency,[6],inactive
same,Potency,[5],inactive
same,Potency,[7],inactive
same,Potency,[8],inactive
C=C1C(=O)O[C@@H]2/C=C(\C)C(=O)/C=C/[C@](C)(O)C[C@@H](OC(=O)C(C)C)[C@@H]12,Potency,[1],8.91 µM (active)
same,Potency,[2],2.82 µM (active)
same,Potency,[6],3.16 µM (active)
same,Potency,[4],4.47 µM (active)
same,Potency,[9],4.47 µM (active)
same,Potency,[10],5.62 µM (active)
same,Potency,[11],3.98 µM (active)
same,Potency,[8],15.8 µM (active)
Cc1ccc(S(=O)(=O)Cc2nc(-c3ccc(C(=O)NCc4cccnc4)cc3)oc2C)cc1,Potency,[1],inactive
same,Potency,[2],inactive
same,Potency,[5],inactive
same,Potency,[7],inactive
Cc1ncc(CCCN(C)C)cc1Nc1ncc2c(n1)-c1ccc(C(F)(F)F)cc1NC(=S)C2,Potency,[1],inactive
same,Potency,[2],inactive
same,Potency,[3],inactive
same,Potency,[5],inactive
same,Potency,[11],inactive
N#Cc1ccc(-c2cnc3[nH]cc(NC(=O)c4cccnc4)c3c2)cc1,Potency,[1],inactive
same,Potency,[2],inactive
same,Potency,[3],inactive
same,Potency,[4],inactive
same,Potency,[5],inactive
same,Potency,[8],inactive
CO[C@H]1C[C@@H]2CC[C@@H](C)[C@@](O)(O2)C(=O)C(=O)N2CCCC[C@H]2C(=O)O[C@H]([C@H](C)C[C@@H]2CC[C@@H](OP(C)(C)=O)[C@H](OC)C2)CC(=O)[C@H](C)/C=C(\C)[C@@H](O)[C@@H](OC)C(=O)[C@H](C)C[C@H](C)/C=C/C=C/C=C/1C,Potency,[1],inactive
same,Potency,[2],inactive
same,Potency,[6],inactive
same,Potency,[12],inactive
same,Potency,[5],inactive
same,Potency,[9],inactive
same,Potency,[10],inactive
same,Potency,[11],inactive
same,Potency,[8],inactive
C[C@@H]1O[C@@H](O[C@H]2[C@H](O)[C@@H](O)[C@H](OC3CCC4(C)C5CCC(C)(C(CO)OC6OC(CO)C(O)C(O)C6O)CC5=CCC4C3(C)C)O[C@@H]2CO)[C@H](O)[C@H](O)[C@H]1O (stereo partly specified),Potency,[1],inactive
same,Potency,[3],inactive
same,Potency,[6],inactive
same,Potency,[12],inactive
same,Potency,[4],inactive
same,Potency,[5],inactive
same,Potency,[7],inactive
same,Potency,[9],inactive
same,Potency,[10],inactive
same,Potency,[11],inactive
same,Potency,[8],inactive
C[C@@H]1O[C@@H](O[C@H]2[C@H](O)[C@@H](C(=O)O)O[C@@H](O[C@H]3CC[C@@]4(C)C(CC[C@]5(C)C4CC=C4C6CC(C)(C)CC[C@]6(C(=O)O)CC[C@]45C)C3(C)C)[C@@H]2O[C@@H]2OC[C@@H](O)[C@H](O)[C@H]2O)[C@H](O)[C@H](O)[C@H]1O (stereo partly specified),"activity change, negative = cytotoxicity",[1],12.7% [at 11.6 µM]
same,"activity change, negative = cytotoxicity",[3],-0.197% [at 11.6 µM]
same,"activity change, negative = cytotoxicity",[6],-1.84% [at 11.6 µM]
same,"activity change, negative = cytotoxicity",[12],10.5% [at 11.6 µM]
same,"activity change, negative = cytotoxicity",[4],5.25% [at 11.6 µM]
same,"activity change, negative = cytotoxicity",[5],3.19% [at 11.6 µM]
same,"activity change, negative = cytotoxicity",[7],2.8% [at 11.6 µM]
same,"activity change, negative = cytotoxicity",[9],4.01% [at 11.6 µM]
same,"activity change, negative = cytotoxicity",[10],-0.245% [at 11.6 µM]
same,"activity change, negative = cytotoxicity",[11],13.2% [at 11.6 µM]
same,"activity change, negative = cytotoxicity",[8],4.42% [at 11.6 µM]
C/C=C/C=C/C(=O)N1CC[C@]23c4ccccc4N[C@H]4N(C)c5cccc6c5[C@@]42CCN([C@H]6C2OC2(C)C)[C@H]13 (stereo partly specified),Potency,[1],inactive
same,Potency,[3],inactive
same,Potency,[6],inactive
same,Potency,[12],inactive
same,Potency,[4],inactive
same,Potency,[5],inactive
same,Potency,[7],inactive
same,Potency,[9],inactive
same,Potency,[10],inactive
same,Potency,[11],inactive
same,Potency,[8],inactive
CC(C)S(=O)(=O)N[C@H]1CCOC[C@@H]1c1ccc(-c2ccc(C#N)s2)cc1,Potency,[1],inactive
same,Potency,[3],inactive
same,Potency,[6],inactive
same,Potency,[12],inactive
same,Potency,[4],inactive
same,Potency,[5],inactive
same,Potency,[7],inactive
same,Potency,[9],inactive
same,Potency,[10],inactive
same,Potency,[11],inactive
same,Potency,[8],inactive
C[C@H](Oc1ccc(S(C)(=O)=O)cc1C(=O)N1CCN(c2ncc(C(F)(F)F)cc2F)CC1)C(F)(F)F,Potency,[1],inactive
same,Potency,[3],inactive
same,Potency,[6],inactive
same,Potency,[12],inactive
same,Potency,[4],inactive
same,Potency,[5],inactive
same,Potency,[7],inactive
same,Potency,[9],inactive
same,Potency,[10],inactive
same,Potency,[11],inactive
same,Potency,[8],inactive
O=C1NC(=O)C(c2cn(-c3ccccc3)nc2-c2ccc(F)cc2)N1 (stereo unspecified),Potency,[1],inactive
same,Potency,[3],inactive
same,Potency,[6],inactive
same,Potency,[12],inactive
same,Potency,[4],inactive
same,Potency,[5],inactive
same,Potency,[7],inactive
same,Potency,[9],inactive
same,Potency,[10],inactive
same,Potency,[11],inactive
same,Potency,[8],inactive
Cc1ccc(C)c(OCCn2cc(C(=O)O)c3ccccc32)c1,Potency,[1],inactive
same,Potency,[3],inactive
same,Potency,[6],inactive
same,Potency,[12],inactive
same,Potency,[4],inactive
same,Potency,[5],inactive
same,Potency,[7],inactive
same,Potency,[9],inactive
same,Potency,[10],inactive
same,Potency,[11],inactive
same,Potency,[8],inactive
CCO[C@@H]1OC(=O)C[C@@H]1NC(=O)[C@@H]1CCCN1C(=O)[C@@H](NC(=O)c1ccc(N)c(Cl)c1)C(C)(C)C,Potency,[1],inactive
same,Potency,[3],inactive
same,Potency,[6],inactive
same,Potency,[12],inactive
same,Potency,[4],inactive
same,Potency,[5],inactive
same,Potency,[7],inactive
same,Potency,[9],inactive
same,Potency,[10],inactive
same,Potency,[11],inactive
same,Potency,[8],inactive
